Assay outcomes (PubChem BioAssay)
This excerpt belongs to a sample that is enriched for hits.
Pf Dd2 growth: qHTS Primary assay for Inhibitors of Plasmodium falciparum Dd2 growth in vitro; P. falciparum Dd2 growth, SYBR Green, 72 h; Potency, µM (titrated, usually from 28.9 µM), inactives show at the top dose activity, negative = inhibition, most hits filed as inhibitors; 120,000 tested, 4.3% active; AID 1347417, 2020; active means well fitted inhibition curve with a large enough effect;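 further: plate controls were DMSO vehicle for no effect and reference drug for full effect; nearly all actives have a fitted effect of over 65% in size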
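Readout: SYBR Green fluorescence, 485 nm excitation, 535 nm emission, after ~16 h lysis at 37C. Before that, Dd2-infected red cells (2.5% hematocrit) grew 72 h with compound, 29 uM top final concentration.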
An asterisk follows results filed as active; [ ] = another dose, or the depositor's remark. Potency means the concentration at half of the fitted maximal effect.

What do the screens show for `O=C(NC1CCN(c2cc(-c3ccc(Cl)cc3)[nH]n2)C1)c1ccc2[nH]ccc2c1` (centres undefined)?
Pf Dd2 growth: inactive

What do the screens show for `Cc1cc(C)c(S(=O)(=O)c2nnn3c2nc(NC2CCCC2)c2ccccc23)c(C)c1`?
Pf Dd2 growth: 11µM*

How did COc1cccc([S+](=O)([O-])N2CCC3(CC2)CC(=O)c2ccc(Cl)cc2O3)c1 do in these assays?
Pf Dd2 growth: -21%

How did COc1ccc(C2=NOC3(CCN(C(=O)c4ccc(C(F)(F)F)cc4)C3)C2)cc1 (centres undefined) do in these assays?
Pf Dd2 growth: inactive

What do the screens show for `O=[S+]1([O-])NCC2(CCN(Cc3ccsc3)CC2)Nc2ccccc21`?
Pf Dd2 growth: -23%

What do the screens show for `O=C(CCc1ccccc1)Nc1ccc([C@@H](O)[C@H]2COCC(=O)N2Cc2ccncc2)cc1`?
Pf Dd2 growth: inactive

Results for Cc1ccccc1-c1nn(-c2ccc(F)cc2F)cc1CN1CCCC1CCO (centres undefined) ?
Pf Dd2 growth: 7.9µM*

What do the screens show for `COc1ccc2nc(CO[C@H]3CN(Cc4ccc(S(C)(=O)=O)cc4)C[C@H]3F)[nH]c2c1`?
Pf Dd2 growth: inactive

What do the screens show for `Cc1ccccc1NC(=O)c1c(NC(=O)c2ccncc2)sc2c1CCC(C(C)(C)C)C2` (centres undefined)?
Pf Dd2 growth: 5.6µM*

What do the screens show for `O=C1CCN(C2CCCCC2)CCOCCN1`?
Pf Dd2 growth: -26%

How did Cc1ccc2c(C(=O)Nc3ccc(Cl)nc3)cnn2c1 do in these assays?
Pf Dd2 growth: -14%[44.1 µM]

How did O=C(NCC12CCCN1CCC2)c1ccc(C2CCNC2)cc1 (centres undefined) do in these assays?
Pf Dd2 growth: -7%

How did COc1ccc(CCNC(=O)c2ccc3c(c2)N=C(C)c2cc(C)ccc2S3)cc1OC do in these assays?
Pf Dd2 growth: 11µM*

Results for CNC(=O)N1CCC(C2CCN(C(=O)Cc3cccs3)C2)CC1 (centres undefined) ?
Pf Dd2 growth: 31%

How did COc1ccccc1Cn1c(-c2ccc(Cl)cc2)nc(C)c(CCO)c1=O do in these assays?
Pf Dd2 growth: -8%

How did CCn1cc(C(=O)NCCCN2CCCC(C)C2)c(=O)c2cc(S(=O)(=O)N(C)C3CCCCC3)ccc21 (centres undefined) do in these assays?
Pf Dd2 growth: 1µM*

How did Cn1cccc1C(=O)N1CCCN(Cc2ccncc2)C(c2ccccc2)CC(=O)NCC1 (centres undefined) do in these assays?
Pf Dd2 growth: 2.5µM*

Results for CCCCCN(CCC(=O)NCCCOC)C(=O)c1ccoc1 ?
Pf Dd2 growth: -10%

What do the screens show for `Cn1c(CNC(=O)CC[C@H]2NC(=O)c3ccccc3NC2=O)nc2ccccc21`?
Pf Dd2 growth: -3%

How did Cc1cccc(CN2CCCC(O)(CNCc3cccc(C)n3)C2=O)c1 (centres undefined) do in these assays?
Pf Dd2 growth: -23%

Results for Cc1ccc(Cn2cc(-c3ccncc3)cc2C(=O)N(C)Cc2ccccc2)cc1 ?
Pf Dd2 growth: -16%

What do the screens show for `CN1CCC(C(=O)N2Cc3ccccc3CC3(CCCCN3Cc3ccncc3)C2)CC1` (centres undefined)?
Pf Dd2 growth: 8.9µM*

What do the screens show for `O=C1Nc2ccccc2CC12CCCN2CC1CCOCC1` (centres undefined)?
Pf Dd2 growth: -7%

Results for CCNC(=O)N1CCC(c2noc(-c3ccncc3)n2)C1 (centres undefined) ?
Pf Dd2 growth: 15%[5.79 µM]

Results for Cc1ccc(C(=O)N2C[C@@H](Oc3cccnc3)C[C@H]2C(=O)N2CCOCC2)cn1 ?
Pf Dd2 growth: 1%

Results for Cc1cc(S(=O)(=O)NCC(c2ccc(N(C)C)cc2)N2CCOCC2)ccc1F (centres undefined) ?
Pf Dd2 growth: -27%

What do the screens show for `CC(=O)N1CC2(Cc3ccccc31)CN(C(=O)c1ccc(Cl)nc1)C2`?
Pf Dd2 growth: -10%

What do the screens show for `O=C(C1CCCC1)N1CCC(N2C(=O)C(OCC3CC3)C23CCCCC3)CC1` (centres undefined)?
Pf Dd2 growth: inactive

Results for Cc1nc(NCC2CC2)ncc1C(=O)O ?
Pf Dd2 growth: 12%

How did O=c1c(S(=O)(=O)c2cccc(Cl)c2)cn(Cc2ccccc2)c2cc(N3CCCCC3)c(F)cc12 do in these assays?
Pf Dd2 growth: inactive

Results for COc1ccc(NC(=O)c2cnc3c(c2)N(C(=O)Cc2ccc(O)cc2)CCC3)cn1 ?
Pf Dd2 growth: 3%[44.1 µM]

Results for CN1CC(=O)N(c2ccccc2F)Cc2c(NC3CCCC3)ncnc21 ?
Pf Dd2 growth: 28%[44.1 µM]

What do the screens show for `O=C(NCc1nnc2ccc(-c3ccc(Cl)cc3)nn12)c1ccco1`?
Pf Dd2 growth: inactive

How did Cn1cncc1CNC(=O)c1cc(-c2ccc(F)cc2)cc2ncn(C)c12 do in these assays?
Pf Dd2 growth: 24%[44.1 µM]

Results for CCc1ccc2nc(N(Cc3cccnc3)C(=O)c3ccc(C#N)cc3)sc2c1 ?
Pf Dd2 growth: 8.9µM*

How did COc1ccccc1CCN1CCC(CN(C)Cc2n[nH]c(C)n2)CC1 do in these assays?
Pf Dd2 growth: 14%

How did CCN1C(=O)C2(CCN(C(=O)C3CCCCC3)CC2)c2ccccc21 do in these assays?
Pf Dd2 growth: inactive

How did COc1cccc(N2CC(C(=O)NCc3ccc4c(c3)OCO4)NC2=O)c1 (centres undefined) do in these assays?
Pf Dd2 growth: 16%

Results for CCOc1cc(=O)n2c(c1C(=O)Nc1cccc(F)c1)CCCC2 ?
Pf Dd2 growth: -7%

What do the screens show for `COc1ccc(-c2nnc3ccc(N4CCc5ccccc5CC4)nn23)nc1`?
Pf Dd2 growth: inactive

Results for COCCN1C(=O)CS(=O)(=O)C12CCN(C(=O)c1cc(Cl)ccc1OC)CC2 ?
Pf Dd2 growth: -11%

What do the screens show for `CN(C)c1ccc(CN2CCCC3(CC(c4cccc(C(F)(F)F)c4)=NO3)C2)cc1` (centres undefined)?
Pf Dd2 growth: 7%

Results for O=C(NC[C@H]1OC[C@@H](NC2CCC(F)(F)CC2)[C@@H]1O)c1ccccc1 ?
Pf Dd2 growth: 10%[44.1 µM]

Results for CCc1ccc(N2CC(c3noc(-c4ccc(OC)nc4)n3)CC2=O)cc1 (centres undefined) ?
Pf Dd2 growth: 37%

What do the screens show for `O=C(CCc1ccccc1)N1CCC2(CC1)CC(OCC1CC1)CCO2` (centres undefined)?
Pf Dd2 growth: 6%

How did COc1ccc(NC(=O)C2CCN(S(=O)(=O)c3cc(-c4noc(C)n4)ccc3C)CC2)cc1 do in these assays?
Pf Dd2 growth: 6.3µM*

Results for O=C(NC1CCN(c2ccc(F)cc2)C1=O)c1ccccc1Cl (centres undefined) ?
Pf Dd2 growth: -8%

What do the screens show for `CCc1cc(C(=O)N2CC[C@@H]3[C@@H](CCC(=O)N3CCc3cnc[nH]3)C2)n[nH]1`?
Pf Dd2 growth: -10%

How did CCOc1cccc(CC(=O)N2CCc3c([nH]c4ccccc34)C2c2ccc(Cl)cc2)c1OCC (centres undefined) do in these assays?
Pf Dd2 growth: 5µM*

Results for CCOc1ccc(C(=O)N2C[C@@H](COC)[C@H](C(N)=O)C2)cc1 ?
Pf Dd2 growth: -1%

Results for COc1ccc(CCC(=O)N2CC[C@@H]3COCCN(Cc4ccncc4)[C@@H]3C2)cc1 ?
Pf Dd2 growth: -7%

How did COc1ccccc1C(=O)N(Cc1ccco1)Cc1ccccc1F do in these assays?
Pf Dd2 growth: -7%
